Screening data deposited in PubChem BioAssay by National Center for Advancing Translational Sciences (NCATS).
Sampled rows, rich in hits. Any-hit rate of the full collection: about 19%.
ELG1 DNA repair: ELG1-dependent DNA repair inhibition | HEK293T ELG1-luciferase reporter, luminescence, 16 h; DNA damage induced by 5-fluorouridine | Potency, µM (top dose mostly 46.1 µM), without a hit: at the highest dose activity change, negative = inhibition, usual class: inhibitors | 330,000 tested, 2.3% active | AID 504467; note: potency is the fitted concentration of half-maximal effect; nearly all actives have a fitted effect of over 55% in size
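Luminescence from the luciferase reporter, measured 30 min after ONE-Glo reagent at room temperature, was the read-out. Beforehand, 2,000 cells per well were exposed for 16 hr at 37 °C to 5-fluorouridine together with compound or vehicle.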
IL1B secr inh: inflammasome signaling inhibition, IL-1 beta readout; THP-1 LPS/ATP IL-1B secretion, AlphaLISA, 16 h; stronger effect = lower value; activity change, % at 57.5 µM; 360,000 tested, 4.7% active; AID 743279; in the data active = activity change below about -50%; inconclusive = mostly about -30% to -49%
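Secreted IL-1B measured by AlphaLISA bead assay after 16 h compound exposure of THP-1 cells; compounds (final up to 57.5 uM) added 1 h before LPS (250 ng/mL) and ATP (1.25 mM) stimulation; lower signal means less secretion.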
TDP1 block: inhibitors of human tyrosyl-DNA phosphodiesterase TDP1 | recombinant TDP1, AlphaScreen DNA substrate cleavage | Potency, µM (titrated, usually from 130 µM), for inactives: at the top dose activity change, negative = inhibition, most hits filed as inhibitors | 350,000 tested, 0.28% active | Q9NUW8; note: potency is the fitted concentration of half-maximal effect; nearly all actives have a fitted effect of over 40% in size
Target sequence (Q9NUW8 whole entry, looked up): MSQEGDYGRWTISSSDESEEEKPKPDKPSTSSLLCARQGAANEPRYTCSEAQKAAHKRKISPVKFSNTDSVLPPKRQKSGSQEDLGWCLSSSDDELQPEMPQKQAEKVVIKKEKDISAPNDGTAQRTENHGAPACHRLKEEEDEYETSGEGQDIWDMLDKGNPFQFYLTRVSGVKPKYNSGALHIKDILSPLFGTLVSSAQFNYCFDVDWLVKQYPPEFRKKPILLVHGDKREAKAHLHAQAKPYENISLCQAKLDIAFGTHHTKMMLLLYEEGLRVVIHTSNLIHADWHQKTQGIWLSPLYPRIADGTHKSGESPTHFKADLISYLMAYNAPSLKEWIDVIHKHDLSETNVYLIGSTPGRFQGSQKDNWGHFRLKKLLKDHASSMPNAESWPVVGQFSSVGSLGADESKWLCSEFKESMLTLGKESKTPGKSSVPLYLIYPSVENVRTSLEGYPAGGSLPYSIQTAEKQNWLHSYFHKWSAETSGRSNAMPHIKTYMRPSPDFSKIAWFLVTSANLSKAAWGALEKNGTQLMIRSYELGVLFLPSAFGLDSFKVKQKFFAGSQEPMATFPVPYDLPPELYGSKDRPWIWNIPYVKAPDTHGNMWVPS
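Recombinant E. coli-expressed Tdp1 (1 nM) preincubated with compound 15 min at RT, then 5'-biotin/3'-phosphotyrosine-FITC DNA substrate (15 nM) added for 5 min. AlphaScreen beads (10 ug/ml) added, 10 min RT; tyrosine-FITC cleavage read as signal loss.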
DT40 TDP1 no CPT: qHTS for Inhibitors of human tyrosyl-DNA phosphodiesterase 1 (TDP1): qHTS in cells in absence of CPT | DT40 Tdp1-/- hTDP1 cells, no CPT, ATP luminescence, 48 h | Potency, µM (titrated, usually from 46.2 µM), for the others: at the top dose activity change, negative = growth inhibition, usual class: inhibitors | 420,000 tested, 15% active | AID 686978, 2013; note: potency is the fitted concentration of half-maximal effect; nearly all actives have a fitted effect of over 55% in size
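Cells were dispensed at 400 per well, compounds added by pin tool, plates incubated ≥48 hr at 37 °C, then CellTiter-Glo added for 30 min at room temperature before luminescence reading. Line: DT40 Tdp1-/- complemented with hTDP1; camptothecin omitted.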
Giardia kill: Giardia lamblia killing | Giardia lamblia trophozoite viability | activity change, % at 7.66 µM, hits read low | 340,000 tested, 0.15% active | AID 540267; in the data active = activity change below about -80%; inconclusive = between about -30% and that limit;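 note: parasites exposed to compound for two days anaerobically before the ATP read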
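Luminescence from cellular ATP indicates surviving trophozoites (100 cells/well) following 48 hrs anaerobic compound treatment at 37 deg C; signal develops 15-30 min at room temperature.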
TDP1 cell CPT: DT40-hTDP1 cell growth loss with CPT. 420,000 tested, 12% active. chicken DT40 Tdp1-/-;hTDP1 cells + 20 nM CPT, ATP luminescence, 48 h. Potency, µM (titrated, usually from 46.2 µM), without a hit: at the top dose activity change, negative = growth inhibition, actives largely listed as inhibitors. AID 686979; note: potency is the fitted concentration of half-maximal effect; nearly all actives have a fitted effect of over 55% in size
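Chicken DT40 Tdp1-/- cells stably complemented with human TDP1 were seeded at 400 cells/well in medium containing 20 nM camptothecin, exposed to pin-transferred compounds, and grown at 37 °C for at least 48 hr. Viability was read as ATP luminescence.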
Active calls of the source: *; ? = inconclusive; . = no result given; ! = a repeat was not active; [ ] = remark or other dose. Unless noted, calls come from the whole dose curve; as a rule, active = well fitted curve in the direction sought with a large enough effect; inconclusive = small, poorly fitted or top-dose-only effect, or another doubt; inactive = no such curve, though single readings can be large; an effect the other way counts as inactive or inconclusive. % is set by controls: 0 for no effect and ±100 for the full control effect.

SMILES | ELG1 DNA repair | IL1B secr inh | TDP1 block | DT40 TDP1 no CPT | Giardia kill | TDP1 cell CPT
COc1ccc(OCCn2c(NC(=O)c3ccco3)nc3ccccc32)cc1 | 13µM* | -20 | 12% | 23µM* | -12 | 18µM*
COc1ccccc1CNC(=O)CSc1nc2ccccc2c(=O)n1CCCN1CCOCC1 | 12% | -2 | 0% | -11% | 6 | 5%
OC1COC(c2ccccc2)OC1C1OC(c2ccccc2)OCC1O (stereo not given) | . | 18 | . | 4% | 10 | -3%
CO[C@H]1O[C@H](CBr)[C@@H](OC(=O)c2ccccc2)[C@H](O)[C@H]1O | . | 24 | . | -8% | 6 | -6%
O=C(C[n+]1ccccc1)N/N=C/c1ccc(C(=O)O)cc1 | 12% | -5 | 0% | 24% | -21 | 5%
COc1ccccc1Nc1nn2c(=O)c3ccc(C(=O)NCc4cccnc4)cc3nc2s1 | 6% | . | . | . | . | .
CCc1cccc(NC(=O)Cn2c(=O)n(CCC(=O)NCc3ccccc3Cl)c(=O)c3sccc32)c1 | . | . | -2% | ? | . | ?
O=C(NC(=S)N1CCN(C/C=C/c2ccccc2)CC1)c1ccco1 | -18% | 1 | 6% | 21µM* | 6 | ?
CC(=O)Nc1cccc(NC(=O)C(=O)NCC(c2ccco2)N2CCc3ccccc3C2)c1 (stereo not given) | -8% | 11 | . | 23µM* | -11 | 16µM*
COCCN(Cc1cc2c(C)cc(C)cc2nc1Cl)C(=O)c1ccccc1F | ? | 5 | 0% | 8.2µM* | 3 | 10µM*
CCOC(=O)c1c(C)[nH]c(C)c1C(=O)COC(=O)c1cccc(S(=O)(=O)N(CC)CC)c1 | -27% | -12 | 6% | 29µM* | 3 | ?
COc1ccc(-c2nn(-c3ccccc3)cc2C(=O)N(C)CC(=O)Nc2cccc(F)c2)cc1 | ? | -25 | -2% | ? | 9 | ?
Cc1nn(Cc2ccccc2Cl)c(C)c1NC(=O)c1noc(C(C)C)c1[N+](=O)[O-] | 5% | 4 | 3% | 0% | 27 | -7%
COc1ccc(N=c2nc(-c3ccc(C)cc3)n(-c3ccccc3)s2)cc1 | . | . | 5% | 3.5µM* | 6 | 4µM*
CCCN1CC(O)=C(C#N)C1=O | 6% | 13 | 6% | 15% | -4 | 7%
CCn1c(SCC(=O)Nc2cc3oc4ccccc4c3cc2OC)nnc1-c1cccs1 | 18µM* | 0 | 4% | ? | 4 | ?
Cc1ccc2cc(CNC(C)c3cccc4ccccc34)c(N3CCC(O)CC3)nc2c1 (stereo not given) | . | . | . | -18% | . | 15%[9.04 µM]
NS(=O)(=O)c1ccc(N/N=C/c2ccccc2C(=O)O)c([N+](=O)[O-])c1 | -1% | -2 | 4% | 4% | 3 | 5%
Cc1cc(C)c(S(=O)(=O)N2CCCC(C(=O)NCc3cccnc3)C2)c(C)c1 (stereo not given) | ? | 4 | 3% | 21µM* | 13 | 16µM*
Cc1c(C(=O)Nc2cccc(-c3nc4ccccc4s3)c2)oc2ccccc12 | . | . | -5% | 18µM* | . | 16µM*
Cc1ccc(CN2[C@@H](CC3CCCCC3)COCCS2(=O)=O)cc1 | 4% | -19 | . | 13µM* | 2 | ?
COc1cccc(NC(=O)CSc2nc3ccccc3c(=O)n2CCCC(=O)NCC2CCCO2)c1 (stereo not given) | ? | -3 | 1% | -4% | 44 | -25%
O=[N+]([O-])c1ccc(-c2ccc(/C=N/c3c(-c4ccco4)nc4ccccn34)o2)cc1 | ? | 13 | 9% | 7.3µM* | -10 | 21µM*
CCN(CC)c1nc(SCCOC(=O)Nc2ccccc2)nc(N(CC)CC)n1 | -14% | -20 | 5% | ? | 37 | 18µM*
O=C(CSc1nnnn1C1CCCCC1)N1c2ccccc2Sc2ccccc21 | -5% | 0 | 3% | 21µM* | 3 | ?
SMILES | ELG1 DNA repair | IL1B secr inh | TDP1 block | DT40 TDP1 no CPT | Giardia kill | TDP1 cell CPT
CC(=O)Nc1cccc(NC(=O)CSc2nc3c(c(=O)n(C)c(=O)n3C)n2C)c1 | ? | 88 | 4% | -1% | 6 | 9%
CCCCCCC(=O)Nc1nc(C)c(-c2csc(Nc3cc(Cl)ccc3C)n2)s1 | -18% | -7 | 1% | ? | 0 | -26%
COc1ccc(OCCNC(=O)c2ccccc2OCC(=O)N2CCCCC2)cc1 | 23µM* | 2 | -5%[56.1 µM] | 18µM* | 8 | 21µM*
CCC(OC(=O)c1cccs1)C(=O)NCc1ccc(C)cc1 (stereo not given) | 13% | 31 | 0% | 4% | 18 | -10%
COc1cccc(OC)c1C(=O)Nc1ccc(C(=O)c2ccncc2)cc1 | -7% | 5 | 5% | ? | 8 | 13µM*
COc1ccccc1/C=c1\sc2nc(-c3ccccc3OC)nn2c1=O | -3% | 7 | 4% | 16µM* | -13 | ?
CC1CCCN(S(=O)(=O)c2cc3c(cc2Cl)NC(=O)CO3)C1 (stereo not given) | . | . | 0% | ? | . | ?
COc1ccc(CCNC(=O)c2ccc3c(c2)N(Cc2ccccc2F)C(=O)c2ccccc2S3(=O)=O)cc1OC | . | . | 6% | 10µM* | . | 16µM*
Cc1noc(C)c1COC(=O)CCCNC(=O)c1ccc(Cl)cc1 | -15% | 10 | 3% | ? | 11 | 6%
c1cc(N2CCCCC2)nc(N2CCCCC2)n1 | . | 13 | . | ? | -12 | -27%
CC(C)(C)OC(=O)N1CCC(c2c(C(=O)NCc3ccccc3)cnn2-c2cccc(F)c2)CC1 | . | . | 6% | 18µM* | . | ?
COCCCNC(=O)c1ccc(Cn2c(=O)c3ccccc3n(Cc3c(C)cc(C)cc3C)c2=O)cc1 | . | . | 1% | -2% | . | -7%
O=[N+]([O-])c1ccc2c(OCc3nnc(-c4ccccc4Br)o3)ncnc2c1 | ? | 38 | 0% | 13µM* | -26 | ?
NS(=O)(=O)c1cccc(NC(=O)COc2ncnc3c2cnn3-c2ccccc2)c1 | -11% | 26 | 0% | 6% | -17 | 0%
CCn1c(SC(C)C(=O)NCC2CCCO2)nc2ccccc21 (stereo not given) | 17% | 15 | 1% | -23% | 2 | -4%
CCc1nc2ccc(C(=O)Nc3cccc(OCC(=O)N(C)C)c3)cn2c1N(C)Cc1ccc(OC)cc1 | . | -12 | . | 18µM* | . | 23µM*
Cc1ccc(CN2C(=O)CSCC2(C)C(=O)NCc2ccccc2)cc1 (stereo not given) | . | -10 | . | ? | . | 21µM*
COc1ccc(-c2nc3cnc(OC)nc3n(-c3ccccc3)c2=O)cc1 | . | . | . | 20% | . | 25%
COc1ccccc1C1CN(Cc2cnn(C)c2)Cc2ccccc2O1 (stereo not given) | . | . | . | -23% | . | 16%[9.04 µM]
